# Data: PubChem BioAssay (Tox21)
# Several values for one entry are separate records, joined by “and”; a condition that tells them apart may be missing. Equal entries are not always repeated. Inconclusive results are not listed. Entries that show only a call come without a potency. A structure can be active in one record and inactive in another. Activity calls are given as the source filed them. Calls follow the shape of the dose curve; as a rule, active = well fitted cell-killing curve with a large enough effect in the repeat runs; inconclusive = weak or mixed curves; inactive = flat fitted curve, though single readings scatter.
# Assay: qHTS RealTime-Glo MT Cell Viability Assay in HepG2 cells - 16 hour (AID 1224885); also: nearly all actives have a fitted effect of over 50% in size
# Details: RealTime-Glo luminescence; series mostly up to 76.8 µM
# How it was run: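 Real-time, nonlytic viability: 600 HepG2 cells/well mixed with NanoLuc enzyme plus prosubstrate; 5 h settle, compound (DMSO) added by pintool; luminescence monitored over 40 h at 37 C.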
# Potency is read from the fitted curve at half-maximal effect.
row,Compound,Potency
1,N#CCCCCC#N,inactive
2,COP(=S)(OC)Oc1ccc(S(=O)(=O)N(C)C)cc1,inactive
3,N#Cc1c(Cl)c(Cl)c(Cl)c(C#N)c1Cl,21.5 µM (active) and 6.16 µM (active)
4,C[C@]12CC[C@H]3[C@@H](CCC4=CC(=O)CC[C@@H]43)[C@@H]1CC[C@@H]2O,inactive
5,COc1ccc(CO)cc1,inactive
6,CCC(=O)Nc1ccc(Cl)c(Cl)c1,inactive
7,NN=C(N)N,inactive
8,OC(c1ccc(Cl)cc1)(c1cncnc1)c1ccccc1Cl (stereo not given),39.6 µM (active)
9,Cl,inactive
10,CC(C)(c1ccccc1)c1ccc(O)c(C(C)(C)c2ccccc2)c1,54.4 µM (active) and 43.6 µM (active)
11,CC(C)(c1ccccc1)c1ccc(O)cc1,inactive
12,COP(=O)(NC(C)=O)SC (stereo not given),inactive
13,COC(=O)Nc1nc2ccccc2[nH]1,inactive
14,CC(O)CN(CC(C)O)CC(C)O (stereo not given),inactive
15,CCCCSP(=O)(SCCCC)SCCCC,inactive
16,O=P(OCCCl)(OCCCl)OCCCl,inactive
17,CCOS(=O)(=O)OCC,inactive
18,CC(C)(O)C#N,inactive
19,CS(=O)(=O)NC(=O)c1cc(Oc2ccc(C(F)(F)F)cc2Cl)ccc1[N+](=O)[O-],inactive
20,Nc1ccc([N+](=O)[O-])cc1N,inactive
21,Oc1ccc(Cl)cc1Cc1ccccc1,49.6 µM (active) and inactive
22,CCC1(c2ccc(N)cc2)CCC(=O)NC1=O (stereo not given),inactive
23,NC(=O)CN1CCCC1=O,inactive
24,COc1ccc(C=O)cc1OC,inactive
25,O=C(O)c1nn(Cc2ccc(Cl)cc2Cl)c2ccccc12,inactive
